This excerpt belongs to a sample that is enriched for hits.
Tgondii IFNg – T. gondii growth inhibition under IFN-gamma. Toxoplasma gondii growth in IFN-gamma-treated host cells; hits give low values. activity change, negative = inhibition, % (concentration not given with the values). hit rate 3.8% among 69,000. AID 1259416; in the data active means activity change below about -70%, passing the limit was not always enough;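 further: host cells are HeLa cells infected with Toxoplasma gondii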
* hit, by the source's call; i = inactive; ! = repeats disagree.

SMILES	Tgondii IFNg
CC(C)OC(C)c1nnc(SCC(=O)O)n1-c1ccccc1 (centres undefined)	-41
Cc1ccc(C(=O)Nc2ccc3c(c2)oc2ccccc23)cc1	71
COCC(=O)N1CCC2(CC1)CN(Cc1nccs1)CCO2	-45
COc1ccccc1NC(=O)N1CCc2nc(-c3ccc(C)cc3)sc2C1	25
CCn1c(C2CCCNC2)nn(CCc2cccc3ccccc23)c1=O (centres undefined)	11
COc1ccc(OC)c(NC(=O)c2nc(Nc3ccc(C)cc3)c3ccccc3n2)c1	-45
CCOC(=O)N1c2ccc(C(C)C)cc2C=CC1C#N (centres undefined)	204
Cn1cnnc1Sc1c([N+](=O)[O-])ncn1C	-46
C=CCN(CC=C)C(=O)CN1CCc2[nH]cnc2C12CCCCC2	-12
O=c1[nH]c(=O)n([C@H]2C[C@H](O)[C@@H](CO)O2)cc1F	-94*
Cc1ccc(C2(CNC(=O)CCn3c(=O)cc(C)c4ccccc43)CCOCC2)cc1	10
C[C@H](CO)N1C[C@H](C)[C@H](CN(C)Cc2ccc(F)cc2)Oc2cc(C#CC(C)(C)O)ccc2S1(=O)=O	275
CC(=O)c1c(C)nn(CC(=O)N2CCCC3(CC2)CNC(=O)O3)c1C (centres undefined)	-5
O=C(c1nc2c(s1)CCCN2C(=O)C1CC1)N1CCOCC1	73
CN1C(=O)c2cc(NC(=O)c3ccc4c(c3)OCO4)ccc2OC[C@H]2O[C@@H](CC(=O)O)CC[C@@H]21	7
Cc1ccc(/C=C2\CNC/C(=C\c3ccc(C)cc3)C2=O)cc1	-86*
COc1ccc(NC2=NC(c3ccc(Cl)cc3)n3c(nc(C)cc3=O)N2)cc1 (centres undefined)	-86*
COc1ccc(CCNc2ncnc3c2cnn3-c2ccccc2)cc1OC	21
COCCN1CCCn2c(nc(CNS(C)(=O)=O)cc2=O)C1	0
Cc1nccn1-c1ccccc1CNC1CCC2(CCNCC2)CC1	3
Cc1ccc(NC(=O)c2nnn(Cc3nc(-c4ccc(Cl)cc4)oc3C)c2C)c(Br)c1	54
CCOC(=O)c1oc2ccccc2c1NC(C)=O	16
O=C(NCC1COc2ccccc2O1)c1ncoc1-c1cccs1 (centres undefined)	-53
O=C(Nc1ccccc1)c1cc2n(n1)CCN(C(=O)c1csnn1)C2	39
C[C@H](CO)N1C[C@H](C)[C@@H](CN(C)C(=O)c2cc(-c3ccccc3)on2)OCc2cnnn2CCCC1=O	66
SMILES	Tgondii IFNg
O=C1CCCC[C@]2(CN(C(=O)c3ccnc(N4CCOCC4)c3)C[C@H]2c2ccccn2)N1	11
O=C(c1ccoc1)N1CC[C@@H]2[C@H](CO[C@H]2Cc2nnc(C3CC3)o2)C1	-2
CCN1c2ccccc2C(=O)NC12CCN(C(=O)Cc1cccc(F)c1)CC2	80
O=C(NC1C=CS(=O)(=O)C1)c1csc(Cc2ccccc2)n1 (centres undefined)	-10
O=C(c1cccnc1Oc1ccccc1)N1CCN(C2c3ccccc3-c3ccccc32)CC1	-34
CN(Cc1cccc2ncccc12)C(=O)c1cnn(-c2ccc(F)cc2)c1	-40
Cc1ccc(C)c(NC(=O)C(=O)NCCc2csc(-c3ccc(F)cc3)n2)c1	-69
COc1ccc(OC)c(NC(=O)c2nnn(Cc3nc(-c4cccc(Cl)c4)oc3C)c2C)c1	54
Cc1cccc(-c2nc(Cc3noc(-c4ccncc4)n3)c(C)o2)c1	7
CCN1c2cc(Cl)ccc2C(=O)NC12CCN(C(=O)Nc1ccccc1OC)CC2	119
COc1cc(OC)cc(C(=O)NCCc2csc(-c3ccc(F)cc3)n2)c1	27
Cc1noc(-c2cc(=O)n(CC(=O)NCc3ccc(Cl)cc3)c3ccccc23)n1	63
COc1cccc(-c2nc3c(s2)CN(C(=O)Nc2ccc(Br)cc2)CC3)c1	-36
CCc1cnc(N2CCC3(CC2)CCN(c2cnn(C)c2)C3=O)nc1	24
CCCOc1ccc(-c2noc(-c3c(O)c4ccccc4n(CC)c3=O)n2)cc1	84
CC1CNC(=O)CCN1Cc1cnc(-c2cccc3ccccc23)nc1 (centres undefined)	11
CCN1c2cc(C)ccc2-n2cccc2C12CCN(C(=O)Nc1ccc(C)c(F)c1)CC2	22
CCOC(=O)c1nc(Nc2cccc(OC)c2)c2ccccc2n1	-4
Cc1ccc(-c2nnc(SCC(=O)c3ccc4c(c3)n(C)c(=O)n4C)n2C)cc1	-98*
Cc1c(-c2cncn2CCNC2CCS(=O)(=O)C2)[nH]c2ccccc12 (centres undefined)	-14
CC(Nc1nc(-c2nnc(-c3ccccc3)o2)nc2ccccc12)c1ccccc1 (centres undefined)	-94*
CC(=O)C(Sc1nc(NCc2ccccc2)nc(N(C)C)n1)C(C)=O	11
CCOc1ccc(CNC(=O)Cn2ncc3c(N4CCC(C)CC4)ncnc32)cc1OCC	189
CCNc1ncc(C(=O)NCC2(O)CCCNCC2)cn1 (centres undefined)	3
NC1=Nc2ccc(Cl)cc2C1(O)c1ccccc1 (centres undefined)	-97*
SMILES	Tgondii IFNg
c1csc(-c2[nH]ncc2-c2ccnc(N3CCOCC3)n2)c1	-106*
Cc1cc(C)cc(NS(=O)(=O)c2cc3c4c(c2)CCN4C(=O)CC3)c1	-79*
CC(=O)Nc1cccc(-c2cc(C(F)(F)F)cc3[nH]cnc23)c1	-77*
CC(C)CN1C(=O)CCc2cc(NC(=O)CCc3ccccc3)ccc21	-98*
CCc1ccc(S(=O)(=O)N2CCc3nc(CNC(=O)C4CCC4)n(C)c3C2)cc1	-47
CN1CCN(CCOc2ccc(C(=O)O)cc2)CC1	63
COc1ccccc1-c1nc(Cn2nnc(-c3nc(-c4cccnc4)no3)c2C)c(C)o1	-3
CC(C)CCN1C2(CCN(Cc3nccs3)C2)c2ccccc2S1(=O)=O (centres undefined)	-96*
CCN1CCN(Cc2cc(C(=O)N(C)Cc3ccsc3)no2)CC1	17
O=S(=O)(c1ccc(Cl)cc1)N1CCC2(CC1)Nc1ccccc1-n1cccc12	26
Cc1cc(C(=O)N2CCCC3(CC2)CN(C)C(=O)O3)c2c(C)nn(C)c2n1 (centres undefined)	-3
CCCc1cnc(-c2cccc3[nH]ccc23)nc1	159
Cc1ccc(-c2nc(Cn3nnc(C(=O)NC4CCCC4)c3C)c(C)o2)cc1	-101*
Cc1ccc2nc(C)cc(OCC(=O)Nc3cccc(-n4cccn4)c3)c2c1	-66
Cc1cc(C)cc(S(=O)(=O)N2CCc3nc(-c4ccccc4)sc3C2)c1	-17
COc1ccc(SCC(O)CNCc2ccc(Cl)cc2)cc1 (centres undefined)	-80*
CCCCOc1ccc(CNC(=O)c2ccc(-c3nc(CN4CCc5ccccc54)c(C)o3)cc2)cc1	-94*
CCCCOCc1n[nH]c(Cc2ccccc2)n1	10
O=C1N[C@H]2CCC[C@@H]1CN(Cc1cc3n(n1)CCNC3)C2	5
O=C(O)CCn1c(=O)sc2ccccc21	7
Cc1ccc(NC(=O)c2c(O)c3cccnc3n(-c3ccc(F)cc3)c2=O)cc1C	-39
O=c1[nH]c2ccccc2c2oc(-c3ccccc3)nc12	7
O=C(c1cscn1)N1CCCC(n2nnc3cc(C(F)(F)F)ccc32)C1 (centres undefined)	4
Cc1cccc(CN2CCC3(CCC(COCC4CC4)N3C)CC2)n1 (centres undefined)	-85*
CC(C)N1C2COCC1CN(C(=O)c1cccc(C#N)c1)C2	480
CC1CCN(S(=O)(=O)c2ccc3c(ccc(=O)n3CC(=O)NC(C)C)c2)CC1	1
CN1CCN(C(=O)NCc2nc(-c3cccc(F)c3)c(-c3ccccn3)[nH]2)CC1	1
O=C(NOCCO)c1cc(CN2OCCCC2=O)c(F)c(F)c1Nc1ccc(I)cc1F	9

Assay outcomes (PubChem BioAssay)
